# Experimental data: PubChem BioAssay AID1547 (National Center for Advancing Translational Sciences (NCATS), 2009)
# Activity calls are given as the source filed them.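 How the source made its calls: active means compound that significantly cut labelled fatty acid release from lipid-loaded liver cells compared with solvent alone; inactive means the rest.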
# Assay: Secondary Assay for lipid storage modulators. NEFA Incorporation/Release.
# Conditions: AML12 cells, [3H]oleic acid NEFA release, at 5 µM, stronger effect = lower value
# Excerpt: Data Source: University of Maryland BioAssay Type: Secondary Description: NIH Molecular Libraries Probe Production Centers Network [MLPCN] NIH Chemical Genomics Center [NCGC] Assay Submitter (PI): Carole Sztalryd; GRECC/Geriatrics, Veterans Affairs Medical Center, Department of Medicine, School of Medicine, University of Maryland, Baltimore, Maryland, USA. Beller, Mathias; Max-Planck-Institut fur Biophysikalische Chemie, Germany. NCGC Assay Overview: Storing lipids as a reservoir for energy or the anabolism of elementary metabolites is a common feature of probably all cells and is conserved from bacteria to humans. The universal cellular lipid storage organelle is the so-called lipid storage droplet (LD). Although ubiquitous, LDs share a simple structure composed of a hydrophobic core that harbors the storage lipids, which is shielded by a droplet-specific phospholipid monolayer to which proteins are attached. The current model of LD biogenesis involves an incorporation of the lipid core into the membrane leaflets of the endoplasmic reticulum (ER) followed by a subsequent budding-like maturation of a LD, which ultimately pinches off. Once released, LD volume can increase by localized lipogenesis or fusion of existing droplet. Storage lipids are re-mobilized enzymatically by lipase activity. Lipase regulation in the adipocyte is heavily studied and involves multiple components including catecholamine signaling, the LD-associated proteins Perilipin and comparative gene identification (CGI-58) and at least two lipases named hormone sensitive lipase (HSL) and adipocyte triglyceride lipase (ATGL). LD regulation outside of the adipocyte is poorly understood and only few components are known. However, there is an urgent need to learn more about ectopic fat depots as mislocalized storage of lipids, for example in the liver or muscle, is an eminent health problem associated with insulin resistance or the metabolic syndrome. We developed a laser-scanning cytometer assay to enable 1,536-well screening and combined the results of the small molecules screen with an RNAi database based on lipid storage. […]
# Assay Protocol Summary: Measurements of NEFA released from lipid droplets or incorporated into the TG fraction were performed as previously described. […] Lipolysis was determined by measuring radioactivity released into the media in 1 h. […] Lipids were extracted by the Bligh-Dyer method, and 10% of the total lipid was analyzed by thin layer chromatography. AML12 cells treated with or without specific siRNAs were additionally incubated with either vehicle (DMSO), 5 uM of Exo1 (12.5 mg/ml DMSO), or BFA (10 mg/ml DMSO) during the time of radioactivity release into the media (2 h). NEFA incorporation into the TG fraction and NEFA release are calculated as […]/mg protein. […]
structure (smiles),measurement,setting,value
COC(=O)c1ccccc1NC(=O)c1ccc(F)cc1,NEFA release change,,-0.35 nmol/mg (active)
same,NEFA release change,gammaCOP siRNA treatment,-0.3 nmol/mg
same,NEFA release change,measured here: ATGL siRNA treatment,-0.63 nmol/mg
same,NEFA release change,measured here: control siRNA treatment,-0.47 nmol/mg
